Measured values as given in PubChem BioAssay (Tox21).
Records with an inconclusive call do not appear. The source made the active and inactive calls. Unless noted, calls come from the whole dose curve.

Tests used:
[1] = Nuclear factor erythroid 2-related factor 2/antioxidant responsive element (Nrf2/ARE) small molecule agonists: luciferase reporter gene qHTS assay in human keratinocytes (AID 1919969); note: nearly all actives have a fitted effect of over 35% in size; note: potency is the fitted concentration of half-maximal effect
[2] = target: Gonadotropin-releasing hormone receptor (Homo sapiens) (UniProt P30968); experiment: Human gonadotropin-releasing hormone receptor (GnRHR) small molecule agonists, calcium flux assay in GnRHR-HEK293 cells (AID 1920063); note: nearly all actives have a fitted effect of over 35% in size; note: potency is the fitted concentration of half-maximal effect
In short: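 Calcium flux, agonist mode, human GnRHR stably integrated in HEK293; dye 1 h at 37 C before compound; Ex/Em=480/540 kinetic read, 3 min; 15 concentrations, triplicate.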

[3] = target: KiSS-1 receptor (Homo sapiens) (UniProt Q969F8); experiment: Human kisspeptin (KISS1R) small molecule agonists, calcium flux assay in KISS1R-HEK293 cells (AID 1920064; active = well fitted activation curve with a large enough effect in the repeat runs)
In short: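 Triplicate 15-concentration series were applied to dye-loaded human KISS1R HEK293 cells, and agonist-evoked calcium fluorescence was captured for 3 min.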

[4] = G protein-coupled receptor (GPCR) small molecule agonists, calcium flux assay: HEK293 wild type cell line counter screen (AID 1920065)
In short: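 Non-specific calcium responders were flagged by adding DMSO-dissolved compounds to dye-loaded cells and reading 480/540 nm fluorescence each second for 3 min; ATP served as positive control.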

[5] = p53 small molecule agonists, cell-based qHTS assay with human liver microsomes (AID 1963577)
In short: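 Cells carrying a p53-responsive bla reporter were rested 5 h (37 C, 5% CO2) before compound transfer. Human liver microsomes plus NADPH, 0.5 mg/mL final apiece, supplied metabolism during the 16 h 37 C exposure.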

[6] = p53 small molecule agonists, cell-based qHTS assay with rat liver microsomes (AID 1963578)
In short: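 Fluorescence from a beta-lactamase reporter under a p53 response element was measured after cells had been incubated 16 h at 37 C with test compound and rat liver microsomes plus NADPH (0.5 mg/mL final each).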

[7] = p53 small molecule agonists, cell-based qHTS assay with rat liver microsomes: qHTS cell viability counter screen (AID 1963580); note: nearly all actives have a fitted effect of over 45% in size; note: potency is the fitted concentration of half-maximal effect
In short: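 Luminescent ATP readout (CellTiter-Glo, 30 min at room temperature) reports viability of p53RE-bla HCT-116 cells after 16 h at 37 C with test compounds under metabolic activation by rat liver microsomes and NADPH at 0.5 mg/mL final each.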

[8] = target: 5-hydroxytryptamine receptor 2A (Homo sapiens) (UniProt P28223); experiment: 5-hydroxytryptamine receptor 2A (HTR2A) small molecule agonists, cell-based qHTS assay (AID 1963587); note: nearly all actives have a fitted effect of over 30% in size; note: potency is the fitted concentration of half-maximal effect
In short: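 HTR2A-CHO cells, plated 18 h at 37 C/5% CO2, dye-loaded 1 h at 37 C; compounds in DMSO added by pin tool (agonist mode). Intracellular calcium flux read as kinetic fluorescence on FDSS over 2 min at 1 s intervals.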

[9] = target: Muscarinic acetylcholine receptor M1 (Homo sapiens) (UniProt P11229); experiment: Cholinergic receptor muscarinic 1 (CHRM1) small molecule agonists, cell-based qHTS assay (AID 1963589); note: nearly all actives have a fitted effect of over 35% in size
In short: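 qHTS, 15-point titration, 3 independent runs: compounds pin-transferred onto dye-loaded CHRM1-CHO cells (human M1), calcium fluorescence followed every second to detect agonism.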

[10] = cAMP Responsive Elements (CRE) small molecule antagonists, cell-based qHTS assay (AID 1963591; active = well fitted inhibition curve with a large enough effect in the signal ratio in the repeat runs, not every such curve was filed as active; the % refers to the signal ratio)
In short: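 Fluorescence intensity from cleaved LiveBLAzer B/G substrate (2 h, room temperature) quantified CRE-bla activity in HEK 293T cells exposed 3 h to compound with 0.25 uM final NKH477.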

[11] = target: Beta-2 adrenergic receptor (Homo sapiens) (UniProt P07550); experiment: Adrenergic beta2 receptor (ADRB2) small molecule antagonists, cell-based qHTS assay (AID 1963592); note: nearly all actives have a fitted effect of over 50% in size; note: potency is the fitted concentration of half-maximal effect; for activity change, negative = inhibition: series mostly up to about 92 µM
In short: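 Assay format: CHO-ADRB2 cells, 18-20hr seeding at 37C/5% CO2, then compound plus 1nM isoproterenol agonist mix for 0.5hr RT. Homogeneous time-resolved fluorescence cAMP detection after 1hr, expressed as 665/615 nm ratio.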

[12] = target: D(2) dopamine receptor (Homo sapiens) (UniProt P14416); experiment: Dopamine D2 receptor (DRD2) small molecule agonists, cell-based qHTS assay (AID 1963594); note: nearly all actives have a fitted effect of over 35% in size; note: potency is the fitted concentration of half-maximal effect
In short: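 HEK293 cells stably expressing DRD2 were cultured 24 h at 37 C, then given Ro20-1724 (0.1 mM final) and compounds for 10 min at room temperature. NKH477 (200nM) was then added for 30 min. cAMP was read by HTRF.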

[13] = target: D(2) dopamine receptor (Homo sapiens) (UniProt P14416); experiment: Dopamine D2 receptor (DRD2) small molecule antagonists, cell-based qHTS assay (AID 1963595; active = well fitted inhibition curve with a large enough effect in the signal ratio in the repeat runs, with a control signal flat; the % refers to the signal ratio)
In short: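 In this cell-based antagonist screen, compounds act for 10 min at room temperature before a 30 min challenge with 12 nM quinpirole and 200 nM NKH477. cAMP is quantified by HTRF competition in DRD2-HEK293 cells containing 0.1 mM Ro20-1724.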

[14] = p53 small molecule agonists, cell-based qHTS assay with human liver microsomes: qHTS cell viability counter screen (AID 1963579); note: nearly all actives have a fitted effect of over 45% in size; note: potency is the fitted concentration of half-maximal effect
In short: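 Seed p53RE-bla cells at 4,000 per well; incubate 5 h at 37 C; add compound, human liver microsomes and NADPH; incubate 16 h at 37 C; add CellTiter-Glo; after 30 min at room temperature, read luminescence.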

[15] = p53 small molecule agonists, cell-based qHTS assay: qHTS cell viability counter screen (AID 1963581); note: nearly all actives have a fitted effect of over 45% in size; note: potency is the fitted concentration of half-maximal effect
In short: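 Multiplexed with the reporter read, a CellTiter-Glo step (30 min, room temperature) gauges ATP-based viability of HCT-116 p53RE-bla cells after 16 h compound incubation at 37 C.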

[16] = target: 5-hydroxytryptamine receptor 2A (Homo sapiens) (UniProt P28223); experiment: 5-hydroxytryptamine receptor 2A (HTR2A) small molecule antagonists, cell-based qHTS assay (AID 1963586); note: nearly all actives have a fitted effect of over 45% in size
In short: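 CHO cells stably expressing human HTR2A were plated for 18 h at 37 C, then loaded with calcium dye for 1 h. Compounds were preincubated 5 min at room temperature before DOI (4 nM solution) was added. Kinetic fluorescence was read for 3 min.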

[17] = target: Muscarinic acetylcholine receptor M1 (Homo sapiens) (UniProt P11229); experiment: Cholinergic receptor muscarinic 1 (CHRM1) small molecule antagonists, cell-based qHTS assay (AID 1963588); note: nearly all actives have a fitted effect of over 40% in size; note: potency is the fitted concentration of half-maximal effect
In short: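 Compounds were tested at 15 concentrations in three independent runs. Dye-loaded CHRM1-CHO cells were exposed 5 min at room temperature before stimulation by acetylcholine added at 50nM. Intracellular calcium was read kinetically on FDSS for 3 min.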

[18] = p53 small molecule agonists, cell-based qHTS assay (AID 1963582; active = well fitted activation curve with a large enough effect in the signal ratio in the repeat runs, not every such curve was filed as active; the % refers to the signal ratio)
In short: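 Beta-lactamase reporter cells (p53RE-bla) treated with compounds for 16 h at 37 C; FRET substrate, 2 h, room temperature; fluorescence intensity.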

[19] = cAMP Responsive Elements (CRE) small molecule agonists, cell-based qHTS assay (AID 1963590)
In short: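 Quantitative HTS for CRE agonists: HEK 293T CRE-bla cells, overnight plating, 3 h compound incubation at 37 C/5% CO2, then 2 h room-temperature LiveBLAzer B/G FRET substrate loading.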

[20] = target: Beta-2 adrenergic receptor (Homo sapiens) (UniProt P07550); experiment: Adrenergic beta2 receptor (ADRB2) small molecule agonists, cell-based qHTS assay (AID 1963593);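 note: CHO cells stably overexpressing human ADRB2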
In short: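 CHO cells stably over-expressing ADRB2 were plated overnight at 37C, then dosed with compounds plus a stimulation mix containing 100uM IBMX and 25uM Ro-20-1724 for 0.5hr at room temperature. cAMP was measured by HTRF competition, 1hr.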
% is set by controls: 0 for no effect and ±100 for the full control effect.

Sequence of D(2) dopamine receptor (Homo sapiens) (P14416 whole entry, looked up): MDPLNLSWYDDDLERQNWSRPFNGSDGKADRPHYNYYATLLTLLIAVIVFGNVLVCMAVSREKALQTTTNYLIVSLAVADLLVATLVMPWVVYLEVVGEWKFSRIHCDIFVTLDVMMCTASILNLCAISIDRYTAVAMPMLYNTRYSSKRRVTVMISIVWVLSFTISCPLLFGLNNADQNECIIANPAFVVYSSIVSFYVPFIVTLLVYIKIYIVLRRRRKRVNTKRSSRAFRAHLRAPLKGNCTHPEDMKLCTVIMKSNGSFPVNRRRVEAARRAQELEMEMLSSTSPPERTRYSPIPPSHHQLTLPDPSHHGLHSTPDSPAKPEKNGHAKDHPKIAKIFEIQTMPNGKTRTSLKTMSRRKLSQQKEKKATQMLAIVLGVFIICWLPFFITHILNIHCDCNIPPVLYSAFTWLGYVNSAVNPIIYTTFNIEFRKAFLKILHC
Sequence of Gonadotropin-releasing hormone receptor (Homo sapiens) (P30968 whole entry, looked up): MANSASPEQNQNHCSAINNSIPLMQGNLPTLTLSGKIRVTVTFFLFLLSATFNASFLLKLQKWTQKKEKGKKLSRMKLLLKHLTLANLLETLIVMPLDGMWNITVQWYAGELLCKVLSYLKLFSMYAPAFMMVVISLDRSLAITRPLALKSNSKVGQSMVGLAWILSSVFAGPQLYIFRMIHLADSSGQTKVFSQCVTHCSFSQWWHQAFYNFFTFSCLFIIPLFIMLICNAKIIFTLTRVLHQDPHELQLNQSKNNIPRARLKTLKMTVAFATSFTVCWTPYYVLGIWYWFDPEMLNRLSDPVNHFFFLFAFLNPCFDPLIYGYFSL
Sequence of Muscarinic acetylcholine receptor M1 (Homo sapiens) (P11229 whole entry, looked up): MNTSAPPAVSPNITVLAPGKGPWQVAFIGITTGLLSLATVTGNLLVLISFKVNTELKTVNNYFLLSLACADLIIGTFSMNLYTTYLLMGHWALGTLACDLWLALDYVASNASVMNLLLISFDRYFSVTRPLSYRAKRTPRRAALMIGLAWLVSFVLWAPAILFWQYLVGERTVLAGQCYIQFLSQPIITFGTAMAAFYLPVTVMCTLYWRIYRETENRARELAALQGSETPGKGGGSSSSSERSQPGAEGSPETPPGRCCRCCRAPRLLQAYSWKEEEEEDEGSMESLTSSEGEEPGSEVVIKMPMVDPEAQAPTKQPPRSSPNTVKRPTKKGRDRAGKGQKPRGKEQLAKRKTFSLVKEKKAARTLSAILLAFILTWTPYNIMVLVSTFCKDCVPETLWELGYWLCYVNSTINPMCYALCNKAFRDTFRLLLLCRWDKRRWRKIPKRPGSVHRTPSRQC
Sequence of 5-hydroxytryptamine receptor 2A (Homo sapiens) (P28223 whole entry, looked up): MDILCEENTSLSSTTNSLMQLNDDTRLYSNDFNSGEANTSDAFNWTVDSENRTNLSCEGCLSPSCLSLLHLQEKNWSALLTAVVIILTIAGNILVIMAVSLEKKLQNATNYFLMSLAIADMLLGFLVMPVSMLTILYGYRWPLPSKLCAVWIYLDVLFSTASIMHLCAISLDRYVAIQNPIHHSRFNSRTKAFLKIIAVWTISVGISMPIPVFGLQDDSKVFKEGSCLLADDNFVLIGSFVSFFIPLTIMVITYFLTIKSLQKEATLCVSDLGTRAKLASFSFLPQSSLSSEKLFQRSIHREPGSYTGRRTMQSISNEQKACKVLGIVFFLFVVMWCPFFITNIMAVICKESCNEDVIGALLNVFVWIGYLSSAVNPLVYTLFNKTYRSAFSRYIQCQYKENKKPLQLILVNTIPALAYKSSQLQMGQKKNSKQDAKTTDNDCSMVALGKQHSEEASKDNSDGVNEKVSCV
Sequence of Beta-2 adrenergic receptor (Homo sapiens) (P07550 whole entry, looked up): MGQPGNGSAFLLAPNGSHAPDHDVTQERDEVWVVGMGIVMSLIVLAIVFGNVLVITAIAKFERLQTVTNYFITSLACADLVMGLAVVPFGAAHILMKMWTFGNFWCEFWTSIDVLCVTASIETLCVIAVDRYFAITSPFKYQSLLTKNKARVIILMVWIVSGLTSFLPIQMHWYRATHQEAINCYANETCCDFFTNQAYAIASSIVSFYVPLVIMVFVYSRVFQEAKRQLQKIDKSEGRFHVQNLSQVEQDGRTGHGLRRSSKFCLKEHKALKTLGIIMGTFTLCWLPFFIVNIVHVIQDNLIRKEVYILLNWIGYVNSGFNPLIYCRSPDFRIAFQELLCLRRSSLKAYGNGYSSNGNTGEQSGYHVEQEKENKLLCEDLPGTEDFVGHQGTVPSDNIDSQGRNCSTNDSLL
Sequence of KiSS-1 receptor (Homo sapiens) (Q969F8 whole entry, looked up): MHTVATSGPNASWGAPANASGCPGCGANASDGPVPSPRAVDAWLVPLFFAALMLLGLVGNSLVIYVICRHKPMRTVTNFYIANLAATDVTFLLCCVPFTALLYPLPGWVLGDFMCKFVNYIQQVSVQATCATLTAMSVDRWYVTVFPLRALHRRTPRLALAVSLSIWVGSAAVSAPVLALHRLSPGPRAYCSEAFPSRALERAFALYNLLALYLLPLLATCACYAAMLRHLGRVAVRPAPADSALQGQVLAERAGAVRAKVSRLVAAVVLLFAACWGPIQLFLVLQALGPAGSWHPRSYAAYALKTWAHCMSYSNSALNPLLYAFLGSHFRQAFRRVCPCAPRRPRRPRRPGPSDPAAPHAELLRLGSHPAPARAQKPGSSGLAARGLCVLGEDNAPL

O=C(c1ccccc1)c1ccc(Cl)cc1
inactive: Potency [2] | outcome [3] | outcome [4] | Potency [5] | Potency [6] | Potency [7] | Potency [8] | Potency [9] | Potency [10] | Potency [11] | Potency [12] | Potency [13]
active: Potency [1] 61.1 µM

CN(C[C@@H](CC[N+]12CCC(C3CCCCC3)(CC1)CC2)c1ccc(Cl)c(Cl)c1)C(=O)c1cc(C(F)(F)F)cc(C(F)(F)F)c1
active: Potency [1] 24.3 µM | Potency [14] 36.3 µM | Potency [7] 40.8 µM | Potency [17] 0.0942 µM
inactive: Potency [2] | outcome [3] | outcome [4] | Potency [5] | Potency [6] | Potency [15] | Potency [16] | Potency [8] | Potency [9]

CCCc1nn(C)c2c(=O)[nH]c(-c3cc(S(=O)(=O)N4CCN(C)CC4)ccc3OCC)nc12
inactive: Potency [1] | Potency [2] | outcome [3] | outcome [4] | Potency [5] | Potency [6] | Potency [14] | Potency [7] | Potency [18] | Potency [19] | Potency [10] | Potency [11] | Potency [20] | Potency [12] | Potency [13]

CC(C)(O)c1ccccc1CC[C@@H](SCC1(CC(=O)O)CC1)c1cccc(/C=C/c2ccc3ccc(Cl)cc3n2)c1
inactive: Potency [1] | Potency [2] | outcome [3] | outcome [4] | Potency [5] | Potency [6] | Potency [14] | Potency [7] | Potency [15] | Potency [18] | Potency [19] | Potency [11] | Potency [12]

CCN(CC)c1ccc2c(-c3ccc(S(=O)(=O)O)cc3S(=O)(=O)[O-])c3ccc(=[N+](CC)CC)cc-3oc2c1
inactive: outcome [3] | outcome [4] | Potency [5] | Potency [6] | Potency [14] | Potency [18] | Potency [16] | Potency [17] | Potency [19] | Potency [10]
active: Potency [2] 45.1 µM | Potency [8] 56.7 µM | Potency [12] 24.5 µM

CC1(C)[C@H]2CC[C@]1(C)C(=O)C2
active: Potency [1] 68.6 µM
inactive: Potency [2] | outcome [3] | outcome [4] | Potency [6] | Potency [14] | Potency [7] | Potency [10] | Potency [11] | Potency [20] | Potency [12] | Potency [13]

Cc1cc(C)c(C=O)c(C)c1
inactive: Potency [1] | outcome [3] | outcome [4] | Potency [5] | Potency [14] | Potency [15] | Potency [18] | Potency [16] | Potency [8] | Potency [9] | Potency [19] | Potency [10] | Potency [11] | Potency [12]

C#CC(C)(CC)OC(=O)c1ccccc1C(=O)O (configuration not stated)
inactive: Potency [1] | Potency [2] | outcome [4] | Potency [5] | Potency [6] | Potency [14] | Potency [7] | Potency [15] | Potency [18] | Potency [16] | Potency [8] | Potency [17] | Potency [9] | Potency [19] | Potency [10] | Potency [11] | Potency [13]

CC(=O)c1ccc2ccc3ccccc3c2c1
inactive: Potency [1] | Potency [2] | outcome [3] | Potency [5] | Potency [6] | Potency [14] | Potency [7] | Potency [15] | Potency [16] | Potency [8] | Potency [17] | Potency [9] | Potency [10] | Potency [12] | Potency [13]

COc1ccc(C2C(=O)c3ccccc3C2=O)cc1
inactive: Potency [1] | Potency [2] | outcome [3] | outcome [4] | Potency [6] | Potency [14] | Potency [7] | Potency [15] | Potency [18] | Potency [19] | Potency [10] | Potency [11] | Potency [12] | Potency [13]

C/C(=C(\CCOP(=O)(O)O)SC(=O)c1ccccc1)N(C=O)Cc1cnc(C)nc1N
inactive: activity, positive = activation [1] -0.129% [at 8.39 µM] | activity change [2] -0.163% [at 5.22 µM, active compounds read high] | activation [3] -0.956% [at 6.97 µM] | activation [4] -0.0907% [at 5.23 µM] | activation [6] -4.95% [at 5.99 µM] | activity change, negative = cytotoxicity [14] 1.21% [at 5.99 µM] | activity change, negative = cytotoxicity [7] 1.33% [at 5.99 µM] | activity change, negative = cytotoxicity [15] 10.8% [at 5.99 µM] | activation [18] 1.46% [at 5.99 µM] | activation [8] -0.64% [at 7.02 µM] | activation [9] -0.572% [at 6.97 µM] | activation [19] 1.28% [at 8.39 µM] | activity change, negative = inhibition [10] 1.78% [at 8.39 µM] | activity change, negative = inhibition [11] 2.25% [at 8.39 µM] | activation [12] 3.76% [at 8.39 µM] | activity change, negative = inhibition [13] 2.34% [at 8.38 µM]

CC(C)(C#N)Nc1nc(Cl)nc(NC2CC2)n1
inactive: Potency [1] | Potency [2] | outcome [3] | Potency [5] | Potency [6] | Potency [14] | Potency [7] | Potency [15] | Potency [18] | Potency [8] | Potency [17] | Potency [9] | Potency [19] | Potency [11] | Potency [12] | Potency [13]

CC(C)OC(=O)c1cc2c(OCC(O)CNC(C)(C)C)cccc2[nH]1 (configuration not stated)
inactive: Potency [1] | Potency [2] | outcome [3] | outcome [4] | Potency [5] | Potency [14] | Potency [7] | Potency [15] | Potency [18] | Potency [16] | Potency [8] | Potency [17] | Potency [9] | Potency [19] | Potency [10] | Potency [13]
active: Potency [11] 0.0033 µM | Potency [12] 13.3 µM

COc1ccc(CN2CCN(C(c3ccc(F)cc3)c3ccc(F)cc3)CC2)c(OC)c1OC
inactive: Potency [1] | Potency [2] | outcome [3] | outcome [4] | Potency [5] | Potency [14] | Potency [18] | Potency [8] | Potency [9] | Potency [11] | Potency [12]
active: Potency [15] 15.8 µM | Potency [17] 2.59 µM

CCCC(C)C
inactive: Potency [1] | outcome [3] | outcome [4] | Potency [5] | Potency [6] | Potency [14] | Potency [7] | Potency [15] | Potency [16] | Potency [8] | Potency [17] | Potency [9] | Potency [19] | Potency [10] | Potency [11] | Potency [12] | Potency [13]

COc1cc(OC)cc(OC)c1
inactive: Potency [1] | Potency [2] | outcome [4] | Potency [5] | Potency [6] | Potency [14] | Potency [15] | Potency [18] | Potency [16] | Potency [8] | Potency [17] | Potency [9] | Potency [19] | Potency [10] | Potency [11] | Potency [20] | Potency [12] | Potency [13]
